Screening data (PubChem)
CSC inhib = blocks cancer stem cells; actives 1.1% (n = 300,000); cancer stem cell-like cells viability, luminescence; inhibition, % at 7.5 µM; in the data active means inhibition above about 75%; inconclusive means no clear call, values can overlap the other calls; tested in HMLE shEcad cells
Beta apoptosis = beta cell apoptosis inhibition. INS-1E cytokine-induced death, ATP luminescence, 48 h; percent of positive-control rescue, neutral wells zero. protection from apoptosis, % (no concentration beside the values). actives 0.8% (n = 300,000). AID 435005;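 active means Every replicate reaches about 75%, or at least half do and their mean reaches it too, limit read from the data; inconclusive means At least half of replicates reach the limit but their mean does not; inactive means Under half of replicates reach the limit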;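 further: 0% = cytokine-treated negative control wells and 100% = positive control rescue; higher means more ATP so stronger rescue from cytokine killing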
Calb FLC = C. albicans growth modulation with fluconazole | C. albicans CaCi-2 (fluconazole-resistant clinical isolate) + fluconazole, Alamar Blue growth, 48 h | growth inhibition, % (no concentration beside the values) | actives 0.57% (n = 300,000) | AID 1979;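 active means growth inhibition above about 58% in most replicates, limit read from the data, passing the limit was not always enough; inconclusive means exactly half the replicates above a set limit; inactive means most replicates below a set limit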;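 further: all wells also contain fluconazole at 8 µg/ml as a sub-toxic cotreatment; 0% = median of DMSO wells and 100% = median of geldanamycin control wells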
Mdm2-MdmX inh = inhibitors of human Mdm2/MdmX interaction; SaOS-2 split-luciferase Mdm2/MdmX complementation, luminescence; inhibition, % at 8 µM; actives 3% (n = 330,000); AID 485346;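 active means inhibition of at least 50% at 8 µM in the primary screen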
Target sequence (O15151 whole entry, looked up): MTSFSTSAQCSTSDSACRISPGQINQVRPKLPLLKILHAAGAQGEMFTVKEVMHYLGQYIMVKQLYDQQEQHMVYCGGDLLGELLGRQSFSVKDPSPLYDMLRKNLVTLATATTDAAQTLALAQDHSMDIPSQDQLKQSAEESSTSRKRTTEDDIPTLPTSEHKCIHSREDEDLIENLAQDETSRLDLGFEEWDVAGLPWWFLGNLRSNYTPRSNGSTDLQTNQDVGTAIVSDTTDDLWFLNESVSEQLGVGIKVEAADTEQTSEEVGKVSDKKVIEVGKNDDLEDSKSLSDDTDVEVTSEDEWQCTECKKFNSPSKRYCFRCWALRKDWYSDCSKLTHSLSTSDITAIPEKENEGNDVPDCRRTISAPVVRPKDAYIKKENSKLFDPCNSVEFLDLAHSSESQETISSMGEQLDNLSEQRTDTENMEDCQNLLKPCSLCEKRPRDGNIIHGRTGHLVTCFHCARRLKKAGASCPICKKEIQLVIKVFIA
Target sequence (Q00987 whole entry, looked up): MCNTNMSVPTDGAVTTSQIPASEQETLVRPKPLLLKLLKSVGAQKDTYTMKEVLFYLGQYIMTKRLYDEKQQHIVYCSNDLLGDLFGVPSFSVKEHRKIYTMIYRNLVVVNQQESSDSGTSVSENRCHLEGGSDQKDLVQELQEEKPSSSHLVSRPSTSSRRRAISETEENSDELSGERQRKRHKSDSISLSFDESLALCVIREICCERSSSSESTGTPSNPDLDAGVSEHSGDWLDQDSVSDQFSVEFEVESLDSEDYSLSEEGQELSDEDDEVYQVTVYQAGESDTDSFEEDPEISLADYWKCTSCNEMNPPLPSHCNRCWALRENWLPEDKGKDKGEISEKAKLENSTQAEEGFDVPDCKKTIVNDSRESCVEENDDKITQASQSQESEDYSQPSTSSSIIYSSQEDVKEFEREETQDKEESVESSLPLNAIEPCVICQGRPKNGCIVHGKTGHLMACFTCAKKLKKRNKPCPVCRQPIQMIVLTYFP
MPTP block = permeability transition pore inhibition; actives 1.4% (n = 360,000); inhibition, % at 10 µM; isolated mouse mitochondria, Ca2+ swelling absorbance, 30 min; AID 602449;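 active means inhibition of 50% or more, scaled per plate between neutral and stimulator controls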;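 further: 0% = DMSO wells given calcium and 100% = 1 mM EGTA wells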
Mdm2-MdmX conf = human Mdm2/MdmX binding inhibition, confirmed; shares compounds with Mdm2-MdmX inh; actives 55% (n = 10,000); inhibition, % at 8 µM; luminescent assay; in the data active means inhibition above about 40%
FLuc counter = inhibits full-length luciferase, flagging false Mdm2/MdmX hits; shares compounds with Mdm2-MdmX inh; inhibition, % at 8 µM; actives 77% (n = 6,200); SaOS-2 full-length luciferase counterscreen, luminescence;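 active means mean inhibition at 8 µM reaching about 37%, which flags the compound as non-specific, limit read from the data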;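 further: p53-null SaOS-2 cells with luciferase driven by a doxycycline-inducible promoter; compound on cells about two nights before reading with doxycycline added after day one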
The depositor's hits bear a star; ? = inconclusive; / = not tested or not shown. The list is not random: actives were taken first. Their share in the collection is about 4.8%.

SMILES	CSC inhib	Beta apoptosis	Calb FLC	Mdm2-MdmX inh	MPTP block	Mdm2-MdmX conf	FLuc counter
O=[N+]([O-])c1ccc(Sc2nc3ccccc3o2)c([N+](=O)[O-])c1	105.6*	47.9	93.2*	98.9*	-0.3	75.7*	2.6
COC(=O)C1=C(C)N=c2s/c(=C3\C(=O)Nc4ccccc43)c(=O)n2C1c1ccccc1 (stereo not drawn)	/	/	4.1	47.3	/	/	/
CC1=NN(c2nc3ccccc3[nH]2)C(=O)C1Cc1ccccc1 (stereo not drawn)	100.2*	98.9*	-2.5	84.7*	-1.3	81.2*	36.3*
Cc1ccc2[nH]c3c(c2c1)CCCC3C(N)=O (stereo not drawn)	12.1	-1.9	0.2	-0.7	-0.3	/	/
Cc1ccc(C(=O)n2c(N)nc3ccccc32)cc1	12.2	20.2	5.3	51.7*	0.2	44.0*	97.6*
CCOc1cc(/C=N/NC(=O)C(N)=O)cc(Br)c1O	-0.4	3.2	8.4	12.4	-2.5	/	/
CCc1ccc(S(=O)(=O)/N=C2\C=C(Nc3ccc(C(=O)O)cc3)C(=O)c3ccccc32)cc1	/	103.0*	4.9	79.9*	5.4	52.5*	33.2
O=C(NNc1c2ccccc2nc2ccccc12)C12CC3CC(CC(C3)C1)C2	6.0	13.0	-11.7	68.3*	0.8	3.6	/
CCCCCc1cc(=O)oc2c(C(CCN3CCCC(C)C3)c3ccc4c(c3)OCO4)c(OC)cc(OC)c12 (stereo not drawn)	108.0*	67.3	-3.4	78.6*	2.4	37.6	65.7*
O=C(C[n+]1ccccc1)c1ccc(-c2ccccc2)cc1	30.5	-0.2	20.9	-0.2	0.7	/	/
O=C(Cc1cccnc1)N[C@@H]1CC[C@H](CCn2cc(Cc3ccccc3)nn2)O[C@@H]1CO	/	/	/	/	0.7	/	/
CC[C@H](C)[C@@H](C(=O)NCCCCCCCCCCC(=O)N1CCN(C(=O)OC(C)(C)C)CC1)n1cc(CCCCN=C(NC(=O)OC(C)(C)C)NC(=O)OC(C)(C)C)nn1	3.7	112.2*	/	63.5*	/	24.9	/
CCOc1ccc2nc(-c3ccccc3)nc(SCC(=O)Nc3ncc(C)s3)c2c1	-5.5	-6.2	20.1	74.9*	1.4	18.8	/
CCCCCc1cc(=O)oc2c(C(CCN(CC)CC)c3cc(OC)c(OC)c(OC)c3)c(OC)cc(OC)c12 (stereo not drawn)	107.4*	30.9	49.9	99.8*	1.4	39.3	32.0
N#Cc1cc(Oc2cccc3cccnc23)c(-n2nnc3ccccc32)cc1C#N	5.3	9.7	0.5	61.8*	-1.9	18.3	/
COc1ccc(C2CC(=O)c3c(C)nc(N4CCN(Cc5ccccc5)CC4)nc3C2)cc1OC (stereo not drawn)	28.4	9.1	9.4	25.1	10.7	/	/
COc1ccc(NC(=O)c2cc(C3CCCCN3S(=O)(=O)c3c(C)noc3C)on2)c(C)c1 (stereo not drawn)	/	/	/	/	0.6	/	/
Cc1cc(C(=O)O)ccc1N=Cc1c(O)ccc2ccccc12	-10.5	-5.1	20.8	23.5	1.1	/	/
COc1ccc(C2=NS(=O)(=O)N(C)C(C(=O)N3CCC(C(N)=O)CC3)=C2)cc1	-9.9	-4.3	-8.7	-25.1	-1.4	/	/
COc1ccc(CCNC(=O)c2[nH]c(C)c(C(C)=O)c2C)cc1	-1.8	3.1	-10.2	9.4	-0.7	/	/
Cn1ccnc1CN1CCCCC1C(=O)Nc1ccc(Oc2cccnc2)cc1 (stereo not drawn)	6.4	/	-2.0	51.0*	0.6	73.7*	64.5*
COc1ccc(NC(=O)Cn2c(C)cc(=O)c3cccc(OC)c32)cc1	-2.8	-0.4	18.7	35.9	1.5	/	/
Cc1nc2ccccc2nc1N/N=C/c1ccc(O)cc1	5.0	0.8	6.9	-36.0	0.1	/	/
CCc1ccc(C(=O)Nc2nc3ccccc3[nH]2)cc1	31.0	44.2	-3.7	55.8*	-2.2	52.1*	72.4*
CCCCNC(=O)c1c(N)n(/N=C/c2ccccn2)c2nc3ccccc3nc12	4.1	0.4	3.9	60.3*	/	35.8	72.3*
SMILES	CSC inhib	Beta apoptosis	Calb FLC	Mdm2-MdmX inh	MPTP block	Mdm2-MdmX conf	FLuc counter
CCC1CCCCN1S(=O)(=O)c1ccc(C(=O)Nc2nnc(-c3ccccc3Cl)o2)cc1 (stereo not drawn)	/	13.3	10.9	62.6*	-26.6	15.9	/
CC(=O)Oc1ccc(Cn2c(C)c(C(=O)NCCC#N)sc2=O)cc1	/	/	/	/	-0.2	/	/
COc1c(Cl)cc(Cl)cc1/C=C/C(=O)c1ccc(NC(=O)c2cccs2)cc1	102.9*	23.3	9.8	98.5*	18.4	94.8*	58.6*
Cc1sc2ncnc(N3CCC(C(=O)Nc4nc(-c5cccs5)cs4)CC3)c2c1C	-1.0	31.0	-5.6	86.4*	0.3	92.9*	43.4*
COc1ccc(CCN2C(=O)CCC3=C2CCCC3=O)cc1OC	/	/	/	/	-0.1	/	/
COc1ccc(-c2nc3cnccn3c2NCc2ccccc2)cc1SC1CCCCC1	42.7	9.9	24.4	19.7	0.8	/	/
Cc1ccc(NCc2ccc(O)c3ncccc23)cc1C	-6.2	3.6	64.8*	77.5*	3.6	63.9*	48.3*
[O-][n+]1c2ccccc2cc2ccccc21	-4.2	14.6	-0.7	4.6	0.3	/	/
O=C(NCc1ccc(Cl)c(Cl)c1)c1cc(C2CCCCN2C(=O)CCc2ccccc2)on1 (stereo not drawn)	/	/	/	/	2.5	/	/
O=C(CSc1nnnn1-c1ccccc1)Nc1nsc(-c2ccccc2)n1	0.7	-7.9	14.7	84.3*	0.2	80.9*	27.7
COc1ccc(CNC(=O)c2ccc(-c3ccccc3)cc2)cc1	3.4	-3.5	-6.9	-43.4	0.5	/	/
CC(=O)c1ccc(Nc2cc(C)nc3c(C)cc(C)cc23)cc1	-7.3	77.5*	-6.6	64.0*	1.0	61.2*	65.4*
Cc1cc(C(=O)NC2CCCc3c2cnn3-c2cccc(C)c2C)no1 (stereo not drawn)	-2.4	/	-4.5	93.5*	2.1	94.4*	23.6
COc1ccc2sc(-c3ccc(N(C)C)cc3)c(C#Cc3cncn3C)c2c1	104.1*	7.6	/	74.1*	0.8	27.8	/
CCOC(=O)C1=C[C@@H](C(C)(C)C)N(S(=O)(=O)c2ccc(C)cc2)[C@H]1c1cccc2ccccc12	/	/	/	/	2.5	/	/
CC(C)OC(=O)c1sc2nc(-c3ccccc3)ccc2c1N	6.9	4.4	12.5	52.0*	2.8	44.5*	180.1*
CCc1nnc(NC(=O)C2CCN(c3ncnc4sc(C)c(C)c34)CC2)s1	-2.6	-11.1	/	52.9*	1.7	52.9*	80.9*
Cc1ccc(S(=O)(=O)CCC(=O)Nc2nc(-c3ccncc3)cs2)cc1	-7.0	-17.8	?	88.0*	-1.9	58.0*	37.3*
COc1ccc(CCNc2cc(C)nc3c(-c4ccccc4)c(C)nn23)cc1OC	52.6	-14.3	-6.9	16.6	1.8	/	/
